About 8,800 targets were measured; listed, in parts, are those with a hit and a random draw of the rest. About 0.5% of all pairs of compound and target were hits.
Columns and labels:
Assay in all cases: log2 fold change, soluble protein after heating vs DMSO (PISA); higher = thermal stabilisation; K562 lysate, 10 uM; active = over 0.2 and 3.5 SD of the protein, either way, in both replicates (recomputed)
[1] = compound: NCC(=O)Nc1ccc(-n2nc(C(F)(F)F)cc2-c2ccc3c(ccc4ccccc43)c2)cc1
How it was run: (§1)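 The values are log-two fold changes in thermal stability compared with solvent controls and come from duplicates. They were obtained by TMTpro 16plex LC-MS/MS, with channel sums equalised, on the supernatant after 21,000xg for 90 min. That supernatant came from crude K562 extract at 1 mg/mL protein treated with 10 μM compound for 30 min, heated for 3 min across 48°C-58°C, pooled and brought to 0.5% NP-40 at 4°C.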

[2] = compound: O=C(CCCCCCC(=O)Nc1ccccc1)NO [vorinostat]
How it was run: as §1

[3] = compound: O=C(O)c1ccc2c(c1)nc(Nc1cccc(Cl)c1)c1ccncc12 [silmitasertib]
How it was run: as §1

[4] = compound: O=C1NC(=O)C(c2cnc3ccccn23)=C1c1cn2c3c(cc(F)cc13)CN(C(=O)N1CCCCC1)CC2
How it was run: as §1

[5] = compound: c1cn2cc(-c3ccc4cn[nH]c4c3)nc(Nc3ccc(N4CCOCC4)cc3)c2n1 [entospletinib]
How it was run: as §1

Measured: log2 fold change

BBS7 (UniProt Q8IWZ6)
UniProt Q8IWZ6, sequence (Q8IWZ6 whole entry, looked up): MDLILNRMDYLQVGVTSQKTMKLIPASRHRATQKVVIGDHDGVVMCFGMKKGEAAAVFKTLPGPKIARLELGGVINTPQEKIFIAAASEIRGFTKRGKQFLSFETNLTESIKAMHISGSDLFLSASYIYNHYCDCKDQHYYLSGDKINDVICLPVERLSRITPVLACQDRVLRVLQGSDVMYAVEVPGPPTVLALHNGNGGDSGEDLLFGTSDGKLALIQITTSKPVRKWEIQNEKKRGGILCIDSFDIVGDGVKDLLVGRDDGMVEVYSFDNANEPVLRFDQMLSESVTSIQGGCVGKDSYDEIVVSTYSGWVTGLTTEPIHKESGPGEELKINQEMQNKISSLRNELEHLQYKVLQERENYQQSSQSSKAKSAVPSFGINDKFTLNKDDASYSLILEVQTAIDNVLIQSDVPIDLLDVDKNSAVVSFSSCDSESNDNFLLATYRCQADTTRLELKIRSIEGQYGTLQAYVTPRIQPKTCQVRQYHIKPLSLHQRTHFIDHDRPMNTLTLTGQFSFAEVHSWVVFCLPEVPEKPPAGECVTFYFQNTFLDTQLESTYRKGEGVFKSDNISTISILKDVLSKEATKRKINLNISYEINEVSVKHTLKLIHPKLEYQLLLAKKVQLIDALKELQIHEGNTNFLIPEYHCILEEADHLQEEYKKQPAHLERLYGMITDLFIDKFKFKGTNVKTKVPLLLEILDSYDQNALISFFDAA
inactive: [1] -0.006 | [2] -0.354 | [3] 0.133 | [4] -0.015 | [5] -0.007

CDC42EP4 (UniProt Q9H3Q1)
UniProt Q9H3Q1, sequence (Q9H3Q1 whole entry, looked up): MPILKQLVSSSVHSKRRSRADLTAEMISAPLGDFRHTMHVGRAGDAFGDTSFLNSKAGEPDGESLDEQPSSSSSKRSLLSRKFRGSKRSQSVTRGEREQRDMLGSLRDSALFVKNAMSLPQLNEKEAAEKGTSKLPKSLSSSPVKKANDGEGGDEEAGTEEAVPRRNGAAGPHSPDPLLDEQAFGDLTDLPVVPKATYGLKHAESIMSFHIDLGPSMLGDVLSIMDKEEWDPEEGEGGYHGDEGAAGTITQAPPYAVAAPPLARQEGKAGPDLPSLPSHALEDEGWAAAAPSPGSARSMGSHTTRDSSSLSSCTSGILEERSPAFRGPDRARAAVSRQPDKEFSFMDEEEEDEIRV
inactive: [1] 0 | [2] 0.018 | [3] -0.074 | [4] 0.021 | [5] 0.051

CDK5 (UniProt Q00535)
UniProt Q00535, sequence (Q00535 whole entry, looked up): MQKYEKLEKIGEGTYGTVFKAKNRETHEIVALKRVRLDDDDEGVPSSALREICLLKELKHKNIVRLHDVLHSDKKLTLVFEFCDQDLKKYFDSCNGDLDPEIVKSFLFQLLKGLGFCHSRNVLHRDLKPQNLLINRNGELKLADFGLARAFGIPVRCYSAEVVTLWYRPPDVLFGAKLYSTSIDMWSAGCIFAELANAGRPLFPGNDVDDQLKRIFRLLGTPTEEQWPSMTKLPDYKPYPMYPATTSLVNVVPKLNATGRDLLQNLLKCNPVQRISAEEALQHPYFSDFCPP
inactive: [1] -0.036 | [2] -0.232 | [4] 0.179 | [5] 0.036
active: [3] 0.855

ATG7 (UniProt O95352)
active: [2] -0.47
inactive: [1] 0.008 | [3] 0.005 | [4] -0.005 | [5] 0.001

BRD2 isoform 2 (UniProt P25440)
UniProt P25440, sequence (P25440 whole entry, looked up): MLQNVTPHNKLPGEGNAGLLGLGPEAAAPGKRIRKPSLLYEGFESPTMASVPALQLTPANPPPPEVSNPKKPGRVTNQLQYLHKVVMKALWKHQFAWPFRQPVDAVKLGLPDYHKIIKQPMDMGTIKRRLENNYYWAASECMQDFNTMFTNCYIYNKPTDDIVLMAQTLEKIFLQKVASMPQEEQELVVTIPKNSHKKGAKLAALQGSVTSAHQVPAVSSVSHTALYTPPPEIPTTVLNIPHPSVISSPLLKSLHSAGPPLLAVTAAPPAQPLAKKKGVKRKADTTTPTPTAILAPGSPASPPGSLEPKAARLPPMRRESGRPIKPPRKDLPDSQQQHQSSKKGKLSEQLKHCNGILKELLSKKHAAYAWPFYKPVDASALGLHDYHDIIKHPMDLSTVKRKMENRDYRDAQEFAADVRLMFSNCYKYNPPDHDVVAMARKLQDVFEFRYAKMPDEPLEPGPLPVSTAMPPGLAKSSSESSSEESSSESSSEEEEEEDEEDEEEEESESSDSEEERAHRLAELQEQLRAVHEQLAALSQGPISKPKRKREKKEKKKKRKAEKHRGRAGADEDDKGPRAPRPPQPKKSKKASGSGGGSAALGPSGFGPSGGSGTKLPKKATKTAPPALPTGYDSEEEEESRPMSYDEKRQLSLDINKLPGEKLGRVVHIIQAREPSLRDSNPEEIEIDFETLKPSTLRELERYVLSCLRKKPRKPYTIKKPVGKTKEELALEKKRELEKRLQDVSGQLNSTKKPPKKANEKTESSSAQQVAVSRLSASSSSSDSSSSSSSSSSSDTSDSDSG
inactive: [1] 0.048 | [2] 0.107 | [3] 0.074 | [4] 0.051 | [5] 0.021

CCDC47 (UniProt Q96A33)
active: [2] 0.207
inactive: [1] 0.002 | [3] 0.026 | [4] 0.011 | [5] -0.007

BORCS5 (UniProt Q969J3)
inactive: [1] -0.061 | [2] 0.136 | [3] 0.008 | [4] 0.026 | [5] -0.115

ATE1 isoform 2 (UniProt O95260)
inactive: [1] -0.068 | [3] 0.041 | [4] -0.01 | [5] -0.008
active: [2] -0.444

BRD4 (UniProt O60885)
inactive: [1] 0.01 | [2] -0.115 | [3] -0.011 | [4] -0.02 | [5] -0.028

CCDC85B (UniProt Q15834)
inactive: [1] -0.039 | [2] 0.088 | [3] 0.042 | [4] -0.077 | [5] -0.397

CDS2 (UniProt O95674)
inactive: [1] 0.007 | [2] 0.093 | [3] 0.024 | [4] -0.065 | [5] -0.028

CHCHD4 isoform 2 (UniProt Q8N4Q1)
UniProt Q8N4Q1, sequence (Q8N4Q1 whole entry, looked up): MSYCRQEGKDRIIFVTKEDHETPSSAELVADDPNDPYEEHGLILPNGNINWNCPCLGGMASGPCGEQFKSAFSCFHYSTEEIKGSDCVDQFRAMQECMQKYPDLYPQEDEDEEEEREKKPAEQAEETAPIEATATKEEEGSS
inactive: [1] 0.06 | [2] 0.207 | [3] -0.145 | [4] -0.027 | [5] 0.01

CDK5RAP1 (UniProt Q96SZ6)
inactive: [1] 0.011 | [2] 0.036 | [3] -0.07 | [4] 0.016 | [5] 0.029

CDKN2AIP (UniProt Q9NXV6)
UniProt Q9NXV6, sequence (Q9NXV6 whole entry, looked up): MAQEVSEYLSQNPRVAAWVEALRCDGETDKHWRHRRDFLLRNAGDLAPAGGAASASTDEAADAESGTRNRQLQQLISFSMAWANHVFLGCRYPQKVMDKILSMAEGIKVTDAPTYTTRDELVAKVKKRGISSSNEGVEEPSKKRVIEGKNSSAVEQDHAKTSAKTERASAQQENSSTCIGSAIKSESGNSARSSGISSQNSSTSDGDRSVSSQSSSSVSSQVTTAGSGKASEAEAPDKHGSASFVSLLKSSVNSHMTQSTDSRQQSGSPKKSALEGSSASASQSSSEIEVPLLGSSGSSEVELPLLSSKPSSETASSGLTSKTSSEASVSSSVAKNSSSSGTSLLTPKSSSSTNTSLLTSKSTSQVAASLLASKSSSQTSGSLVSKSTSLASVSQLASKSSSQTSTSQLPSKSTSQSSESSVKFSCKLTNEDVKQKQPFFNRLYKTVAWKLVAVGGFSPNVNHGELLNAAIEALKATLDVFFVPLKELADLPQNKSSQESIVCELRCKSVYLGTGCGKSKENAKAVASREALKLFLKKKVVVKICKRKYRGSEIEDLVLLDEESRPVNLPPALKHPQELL
inactive: [1] -0.005 | [2] 0.072 | [3] -0.037 | [4] -0.022 | [5] 0.013

CES2 isoform 4 (UniProt O00748)
UniProt O00748, sequence (O00748 whole entry, looked up): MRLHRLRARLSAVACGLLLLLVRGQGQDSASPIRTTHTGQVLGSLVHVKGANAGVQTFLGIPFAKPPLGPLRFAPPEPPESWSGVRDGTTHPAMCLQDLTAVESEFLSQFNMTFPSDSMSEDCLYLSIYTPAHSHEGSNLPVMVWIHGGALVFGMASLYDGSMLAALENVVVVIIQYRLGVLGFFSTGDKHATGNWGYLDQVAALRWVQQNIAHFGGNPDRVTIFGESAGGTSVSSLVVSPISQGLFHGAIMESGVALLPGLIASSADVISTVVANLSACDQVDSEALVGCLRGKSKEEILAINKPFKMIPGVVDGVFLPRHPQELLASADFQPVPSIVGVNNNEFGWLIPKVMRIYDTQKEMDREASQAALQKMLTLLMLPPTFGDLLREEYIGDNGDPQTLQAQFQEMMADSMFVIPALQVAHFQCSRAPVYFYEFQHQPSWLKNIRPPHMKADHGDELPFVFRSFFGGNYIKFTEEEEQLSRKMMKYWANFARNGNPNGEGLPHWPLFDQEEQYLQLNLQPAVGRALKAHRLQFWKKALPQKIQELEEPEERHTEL
inactive: [1] 0.049 | [2] 0.307 | [3] -0.093 | [4] 0.177 | [5] -0.034

BCR (UniProt P11274)
active: [2] -0.267
inactive: [1] 0.012 | [3] 0.005 | [4] 0.001 | [5] -0.009

ATP9B (UniProt O43861)
inactive: [1] 0.013 | [2] 0.012 | [3] 0.005 | [4] -0.045 | [5] 0

C1orf112 (UniProt Q9NSG2)
inactive: [1] -0.075 | [2] -0.095 | [3] -0.084 | [4] 0.003 | [5] -0.037

AURKAIP1 (UniProt Q9NWT8)
inactive: [1] 0.073 | [2] 0.08 | [3] -0.01 | [4] 0.071 | [5] -0.081

ATP13A1 (UniProt Q9HD20)
inactive: [1] -0.009 | [2] -0.094 | [3] 0.03 | [4] -0.02 | [5] -0.03

CCT6A (UniProt P40227)
inactive: [1] 0.004 | [2] 0.049 | [3] -0.005 | [4] 0.012 | [5] 0.024

ATP11A (UniProt P98196)
UniProt P98196, sequence (P98196 whole entry, looked up): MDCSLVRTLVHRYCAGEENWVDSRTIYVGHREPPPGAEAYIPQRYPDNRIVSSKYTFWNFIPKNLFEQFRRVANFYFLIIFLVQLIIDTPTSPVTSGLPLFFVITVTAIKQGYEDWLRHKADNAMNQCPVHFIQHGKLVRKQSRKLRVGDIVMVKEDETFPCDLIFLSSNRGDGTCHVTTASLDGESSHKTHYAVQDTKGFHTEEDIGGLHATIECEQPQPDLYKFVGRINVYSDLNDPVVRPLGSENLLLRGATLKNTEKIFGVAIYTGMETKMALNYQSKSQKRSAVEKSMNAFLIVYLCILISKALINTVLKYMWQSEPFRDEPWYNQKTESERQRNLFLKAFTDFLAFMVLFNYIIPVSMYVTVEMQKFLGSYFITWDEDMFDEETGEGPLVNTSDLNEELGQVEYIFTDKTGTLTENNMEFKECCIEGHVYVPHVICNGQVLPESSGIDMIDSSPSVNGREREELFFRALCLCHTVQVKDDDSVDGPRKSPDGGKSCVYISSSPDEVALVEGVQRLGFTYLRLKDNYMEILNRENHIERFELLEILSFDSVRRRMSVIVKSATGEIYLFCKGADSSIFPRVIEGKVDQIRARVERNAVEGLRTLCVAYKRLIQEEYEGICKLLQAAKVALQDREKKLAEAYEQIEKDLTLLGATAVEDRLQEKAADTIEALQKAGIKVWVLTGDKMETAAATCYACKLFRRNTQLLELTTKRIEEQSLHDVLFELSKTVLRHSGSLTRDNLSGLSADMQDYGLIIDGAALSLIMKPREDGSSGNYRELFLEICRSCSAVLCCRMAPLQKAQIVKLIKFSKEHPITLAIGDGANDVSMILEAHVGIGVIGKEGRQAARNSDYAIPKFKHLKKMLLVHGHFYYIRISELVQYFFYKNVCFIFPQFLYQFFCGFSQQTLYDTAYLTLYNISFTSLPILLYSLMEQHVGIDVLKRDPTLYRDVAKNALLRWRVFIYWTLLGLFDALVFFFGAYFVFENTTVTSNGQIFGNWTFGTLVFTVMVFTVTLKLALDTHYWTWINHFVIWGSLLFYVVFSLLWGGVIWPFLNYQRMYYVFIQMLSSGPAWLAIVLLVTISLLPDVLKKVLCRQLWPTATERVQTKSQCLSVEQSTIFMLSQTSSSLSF
inactive: [1] 0.168 | [3] 0.106 | [4] 0.009 | [5] -0.054
active: [2] -0.265

CHCHD1 (UniProt Q96BP2)
inactive: [1] 0.131 | [2] 0.055 | [3] -0.039 | [4] -0.014 | [5] -0.081

CEP41 (UniProt Q9BYV8)
UniProt Q9BYV8, sequence (Q9BYV8 whole entry, looked up): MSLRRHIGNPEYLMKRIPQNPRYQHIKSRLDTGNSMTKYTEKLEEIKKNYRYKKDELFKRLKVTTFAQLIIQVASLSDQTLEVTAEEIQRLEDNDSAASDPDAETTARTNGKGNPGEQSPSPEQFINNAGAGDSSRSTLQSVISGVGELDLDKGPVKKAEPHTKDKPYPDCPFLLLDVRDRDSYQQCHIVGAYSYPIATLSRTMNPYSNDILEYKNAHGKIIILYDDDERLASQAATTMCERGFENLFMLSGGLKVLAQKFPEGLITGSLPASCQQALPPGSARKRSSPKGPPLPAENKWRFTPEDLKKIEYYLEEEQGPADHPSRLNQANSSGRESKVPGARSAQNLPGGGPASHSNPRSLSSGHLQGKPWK
active: [2] -0.558
inactive: [1] 0.002 | [3] -0.026 | [4] -0.152 | [5] -0.017

From the supplement of paper PMC10849652
